# Assay results taken from PubChem BioAssay.
# Active and inactive are the calls of the source.
# Tests used:
# Albumin (Bos taurus) = Albumin (Bos taurus) (UniProt P02769); assay: bovine serum albumin binders on microarray, profiling panel, artefact control for SMM control protein annotation, biochemical, small-molecule microarray, Alexa647 label, 635/667 nm fluorescence (AID 1118); conditions: BSA-A647 binding, fluorescence 635 nm, higher = more signal;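 also: score merges 667 nm emission intensity and signal-to-noise per printed compound spot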
# [1] = small-molecule microarray binders of probe aXIP, primary screen, biochemical, NeuroSMM set, 635/667 nm fluorescence (AID 1119); conditions: higher = more signal, called active from +8 up or from −8 down;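 also: probe is the protein aXip251-270 applied at 1 µg/mL to compound-printed slides; binding of probe to printed compounds measured as 667 nm fluorescence plus signal to noise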
# [2] = small-molecule binders of probe aNOTCH3, primary screen, biochemical, small-molecule microarray, 635/667 nm fluorescence (AID 1120); conditions: higher = more signal;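 also: probe is a biotin-tagged antibody raised against NOTCH3 rather than NOTCH3 protein; score merges spot fluorescence near 667 nm with spot signal to noise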
# [3] = small-molecule binders of probe aNOTCH2, primary screen, biochemical, small-molecule microarray, 635/667 nm fluorescence (AID 1121); conditions: higher = more signal;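 also: score merges feature fluorescence read at 667 nm with its signal to noise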
# [4] = target: Carbonic anhydrase 2 (Homo sapiens) (UniProt P00918); assay: CAII small-molecule binders, profiling panel, biochemical, small-molecule microarray, Alexa647-labelled CAII (AID 1122); conditions: CAII-A647 binding fluorescence, higher = more signal
# [5] = COS7 lysate on small-molecule microarray, probe aHis, 635 nm (AID 1123); conditions: COS7 cell lysate, fluorescence, higher = more signal;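 also: z-score combines 667nm fluorescence intensity with signal-to-noise per printed compound spot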
# [6] = compound binding in COS7 lysate, probe aLAP1, primary screen, cell lysate, small-molecule microarray (AID 1124); conditions: probe aLAP1, fluorescence, higher = more signal;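 also: lysate comes from COS7 cells expressing LAP1 and is applied at 0.3 µg/mL; score merges spot fluorescence near 667 nm with signal-to-noise over triplicate slides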
# Sam68 (KHDRBS1) = assay: Sam68 small-molecule binders, primary screen, biochemical, small-molecule microarray, 635 nm fluorescence (AID 1125); conditions: small-molecule microarray binding, higher = more signal;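 also: score merges 667 nm channel intensity with signal to noise over triplicate slides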
# [7] = system: Chordin-like protein 2 (CHRDL2); assay: CHRDL2 small-molecule binders, primary screen, biochemical, small-molecule microarray, 635 nm fluorescence (AID 1126); conditions: small-molecule microarray binding, fluorescence 635 nm; higher = more signal;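 also: printed compound slides probed with Chrdl2 protein at 4 µg/mL for 1 h at 4 C; score merges 667 nm emission intensity with signal to noise over three replicate slides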
# [8] = target: Concanavalin-A (Canavalia ensiformis) (UniProt P02866); assay: ConA small-molecule binders, primary screen, artefact control for SMM control protein annotation, biochemical, small-molecule microarray, Alexa647 label, 635 nm (AID 1127); conditions: ConA-A647 binding fluorescence, higher = more signal;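 also: z combines 667 nm emission intensity with signal-to-noise across three replicate slides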
# [9] = anti-His antibody binders, primary screen, artefact control for SMM control protein annotation, biochemical, small-molecule microarray, 635 nm fluorescence (AID 1128); conditions: anti-His Alexa647 antibody binding, higher = more signal;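 also: score merges feature fluorescence with signal-to-noise for each printed compound spot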
# [10] = system: Human papillomavirus type 1a E7 protein (residues 1-88); assay: HPV1a E7 small-molecule binders, primary screen, biochemical, small-molecule microarray, residues 1-88, 635 nm (AID 1129); conditions: small-molecule microarray binding, fluorescence 635 nm; higher = more signal
# [11] = target: Focal adhesion kinase 1 (Homo sapiens) (UniProt Q05397); assay: small-molecule microarray binders of FAK, primary screen, biochemical, 635/667 nm fluorescence, BSA, DTT (AID 1130); conditions: PTK2 binding, 635 nm fluorescence, higher = more signal;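 also: composite of spot emission at 667 nm and signal to noise over triplicate slides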
# [12] = system: Fibrinogen (Alexa647-labelled); assay: fibrinogen binders on compound microarrays, profiling panel, artefact control for SMM control-protein annotation, biochemical, small-molecule microarray, 635/667 nm fluorescence (AID 1131); conditions: fibrinogen-A647 binding fluorescence, higher = more signal;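 also: z-score merges 667 nm fluorescence with per-spot signal-to-noise over triplicate slides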
# [13] = target: Follistatin (Homo sapiens) (UniProt P19883); assay: follistatin binders on small-molecule microarrays, primary screen, biochemical, small-molecule microarray, 635/667 nm fluorescence (AID 1132); conditions: FST binding, 635 nm fluorescence, higher = more signal
# [14] = target: Fibroblast growth factor 2 (Homo sapiens) (UniProt P09038); assay: FGF2 binders on small-molecule microarrays, primary screen, biochemical, small-molecule microarray, 635/667 nm fluorescence (AID 1133); conditions: small-molecule microarray binding, FGF2, fluorescence 635/667; higher = more signal
# [15] = mitochondrial membrane potential change in A549 cells, profiling panel, cell-based, JC-1 fluorescence, basal, 24 h, 100 nL (AID 1138); conditions: higher = more signal;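 also: A549 lung adenocarcinoma cells under basal conditions with no added stimulus; test concentration not given here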
# Lefty1 = Lefty1 binders on small-molecule microarrays, primary screen, biochemical, small-molecule microarray, 635/667 nm fluorescence (AID 1139); conditions: small-molecule microarray binding, fluorescence 635/667; higher = more signal
# [16] = system: wheat germ agglutinin (Triticum aestivum), Alexa647-labelled; assay: wheat germ agglutinin binders on compound microarrays, profiling panel, artefact control for SMM control-protein annotation, biochemical, small-molecule microarray, 635/667 nm fluorescence (AID 1140); conditions: WGA-A647 binding, 635 nm fluorescence, higher = more signal;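 also: score merges 667 nm feature emission with signal to noise over triplicate slides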
# [17] = target: Luciferin 4-monooxygenase (Photinus pyralis) (UniProt P08659); assay: firefly luciferase enzyme inhibitors, primary screen, biochemical, luminescence, purified enzyme, 2006 set (AID 1141); conditions: SteadyGlo luminescence, 30 min, higher = more signal, called active from +8 up or from −8 down;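 also: cell-free assay with purified firefly luciferase at 100 ng per well in PBS; test concentration not given here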
# Chain of Luciferin 4-monooxygenase (Photinus pyralis) (P08659 whole entry, looked up): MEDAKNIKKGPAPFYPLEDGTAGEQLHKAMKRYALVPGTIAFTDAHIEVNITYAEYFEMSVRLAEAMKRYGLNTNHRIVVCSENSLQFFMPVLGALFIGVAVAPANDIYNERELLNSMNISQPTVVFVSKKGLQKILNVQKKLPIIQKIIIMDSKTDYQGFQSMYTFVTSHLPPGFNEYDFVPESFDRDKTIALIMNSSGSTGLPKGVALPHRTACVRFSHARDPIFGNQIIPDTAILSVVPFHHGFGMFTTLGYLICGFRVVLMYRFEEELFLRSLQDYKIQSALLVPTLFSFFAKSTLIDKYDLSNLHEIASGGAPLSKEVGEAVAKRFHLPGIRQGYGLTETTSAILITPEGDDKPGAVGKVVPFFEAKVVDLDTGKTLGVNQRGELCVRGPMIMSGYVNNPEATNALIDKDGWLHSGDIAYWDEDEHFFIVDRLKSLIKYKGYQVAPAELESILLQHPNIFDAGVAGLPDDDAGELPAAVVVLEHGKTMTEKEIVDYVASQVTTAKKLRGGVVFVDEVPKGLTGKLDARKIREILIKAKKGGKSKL
# Chain of Albumin (Bos taurus) (P02769 whole entry, looked up): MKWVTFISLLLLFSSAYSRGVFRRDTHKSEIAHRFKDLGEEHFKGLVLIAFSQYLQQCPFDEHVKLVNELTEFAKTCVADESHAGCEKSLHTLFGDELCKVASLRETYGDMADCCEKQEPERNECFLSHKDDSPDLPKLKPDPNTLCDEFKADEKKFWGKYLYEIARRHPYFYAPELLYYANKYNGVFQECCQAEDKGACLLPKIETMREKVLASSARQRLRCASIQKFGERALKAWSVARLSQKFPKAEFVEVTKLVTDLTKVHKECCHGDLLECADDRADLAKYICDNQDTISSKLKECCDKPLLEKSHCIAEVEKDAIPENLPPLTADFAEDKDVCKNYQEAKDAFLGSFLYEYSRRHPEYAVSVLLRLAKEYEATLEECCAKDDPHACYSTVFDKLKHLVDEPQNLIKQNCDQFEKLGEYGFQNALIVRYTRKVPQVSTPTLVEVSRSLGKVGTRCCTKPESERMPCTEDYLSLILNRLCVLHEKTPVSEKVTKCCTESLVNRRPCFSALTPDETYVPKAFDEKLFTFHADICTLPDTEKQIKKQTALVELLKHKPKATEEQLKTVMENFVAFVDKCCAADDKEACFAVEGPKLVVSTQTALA
# Chain of Follistatin (Homo sapiens) (P19883 whole entry, looked up): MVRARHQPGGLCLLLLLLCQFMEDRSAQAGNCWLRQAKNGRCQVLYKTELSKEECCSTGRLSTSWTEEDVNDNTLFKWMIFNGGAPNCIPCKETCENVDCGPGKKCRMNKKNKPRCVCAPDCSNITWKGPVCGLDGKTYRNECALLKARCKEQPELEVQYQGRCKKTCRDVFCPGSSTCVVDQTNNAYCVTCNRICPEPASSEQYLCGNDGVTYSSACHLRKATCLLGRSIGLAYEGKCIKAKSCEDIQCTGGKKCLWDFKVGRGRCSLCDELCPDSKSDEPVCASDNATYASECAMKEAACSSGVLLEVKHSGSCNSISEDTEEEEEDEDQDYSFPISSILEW
# Chain of Fibroblast growth factor 2 (Homo sapiens) (P09038 whole entry, looked up): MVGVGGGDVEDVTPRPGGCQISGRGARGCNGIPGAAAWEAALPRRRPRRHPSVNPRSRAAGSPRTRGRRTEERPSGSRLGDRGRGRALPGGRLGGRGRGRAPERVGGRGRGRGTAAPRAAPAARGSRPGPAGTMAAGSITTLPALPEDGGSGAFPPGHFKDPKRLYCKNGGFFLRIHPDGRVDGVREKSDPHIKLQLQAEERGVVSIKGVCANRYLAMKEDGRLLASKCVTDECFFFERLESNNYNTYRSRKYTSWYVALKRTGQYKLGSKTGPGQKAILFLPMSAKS
# Chain of Focal adhesion kinase 1 (Homo sapiens) (Q05397 whole entry, looked up): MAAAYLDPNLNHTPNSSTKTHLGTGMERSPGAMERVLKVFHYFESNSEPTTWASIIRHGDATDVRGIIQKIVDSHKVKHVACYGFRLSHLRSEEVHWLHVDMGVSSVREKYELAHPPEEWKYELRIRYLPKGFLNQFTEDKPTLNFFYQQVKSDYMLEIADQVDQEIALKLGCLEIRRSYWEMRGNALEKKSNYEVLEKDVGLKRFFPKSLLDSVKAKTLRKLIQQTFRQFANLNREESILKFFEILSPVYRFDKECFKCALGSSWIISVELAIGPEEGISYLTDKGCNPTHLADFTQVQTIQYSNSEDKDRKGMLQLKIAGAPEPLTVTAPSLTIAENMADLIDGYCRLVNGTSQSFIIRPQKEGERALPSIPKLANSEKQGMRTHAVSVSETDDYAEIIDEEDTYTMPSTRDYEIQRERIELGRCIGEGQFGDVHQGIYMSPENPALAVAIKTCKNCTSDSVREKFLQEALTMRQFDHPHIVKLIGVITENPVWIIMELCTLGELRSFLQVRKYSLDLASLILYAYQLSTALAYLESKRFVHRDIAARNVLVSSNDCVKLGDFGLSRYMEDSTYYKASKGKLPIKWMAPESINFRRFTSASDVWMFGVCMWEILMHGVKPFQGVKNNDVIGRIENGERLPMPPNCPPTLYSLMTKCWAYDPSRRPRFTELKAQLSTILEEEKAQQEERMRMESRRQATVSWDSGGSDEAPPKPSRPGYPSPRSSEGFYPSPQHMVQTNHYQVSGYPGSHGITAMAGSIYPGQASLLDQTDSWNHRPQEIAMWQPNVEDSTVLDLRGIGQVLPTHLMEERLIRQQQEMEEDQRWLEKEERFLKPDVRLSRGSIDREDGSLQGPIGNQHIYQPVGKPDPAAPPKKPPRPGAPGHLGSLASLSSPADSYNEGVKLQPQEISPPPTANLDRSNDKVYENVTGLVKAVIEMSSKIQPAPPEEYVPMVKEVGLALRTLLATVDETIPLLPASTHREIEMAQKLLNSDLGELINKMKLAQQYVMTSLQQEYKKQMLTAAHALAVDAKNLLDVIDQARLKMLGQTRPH
# Chain of Concanavalin-A (Canavalia ensiformis) (P02866 whole entry, looked up): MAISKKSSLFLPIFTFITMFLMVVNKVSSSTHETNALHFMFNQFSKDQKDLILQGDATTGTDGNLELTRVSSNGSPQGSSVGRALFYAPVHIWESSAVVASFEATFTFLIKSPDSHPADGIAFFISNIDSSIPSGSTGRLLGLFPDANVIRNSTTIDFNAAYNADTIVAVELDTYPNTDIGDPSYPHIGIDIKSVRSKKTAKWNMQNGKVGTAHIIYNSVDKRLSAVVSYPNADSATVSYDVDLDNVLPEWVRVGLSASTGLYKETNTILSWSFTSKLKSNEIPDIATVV
SMILES,composite z-score (Albumin (Bos taurus)),composite Z-score [1],composite z-score [2],composite z-score [3],composite z-score [4],composite z-score [5],composite z-score [6],composite z-score (Sam68 (KHDRBS1)),composite z-score [7],composite z-score [8],composite z-score [9],composite z-score [10],composite z-score [11],composite z-score [12],composite z-score [13],composite z-score [14],z-score [15],composite z-score (Lefty1),composite z-score [16],z-score [17]
C=CC[C@]12N=C(c3ccc(OCCCO)cc3)O[C@H]1c1ccccc1N(CCS(=O)(=O)c1ccccc1)C2=O,0.922,0.526 (inactive),-0.0728,-0.0692,0.727,1.12,0.486,1.3,0.873,1.18,1.66,1.23,0.472,0.971,1.15,1.38,0.337,1.05,0.97,-12.4 (active)
COc1ccc([Si](C)(C)[C@@H]2[C@@H](CCn3cc([C@H](O)c4ccccc4)nn3)O[C@]3(C(=O)N(Cc4cccc(N5CCC5=O)c4)c4ccccc43)[C@H]2C)cc1,-0.185,-0.0405 (inactive),-0.152,-0.0598,-0.105,0.288,0.0413,-0.233,0.422,0.0651,0.963,0.227,-0.285,0.119,1.15,1.06,2.21,0.0197,0.187,0.258 (inactive)
C[N+](C)(C)CCCC[C@@H]1NC(=O)[C@H]2C[C@@H](C(=O)NCCCCCCNC(=O)CS)[C@@H](c3ccc(O)cc3)N2C1=O,0.329,-0.921 (inactive),-0.437,-0.0764,0.501,0.483,1.49,-0.611,0.0077,-2.35,1.44,-0.0478,-0.103,-2.2,1.36,0.247,-0.459,0.0544,-1.07,0.24 (inactive)
CO[C@H]1O[C@H](CO)[C@@H](OC(=O)Nc2ccccc2-c2ccccc2)[C@H](OC(=O)Nc2ccccc2-c2ccccc2)[C@@H]1OC(=O)Nc1ccccc1-c1ccccc1,0.926,0.523 (inactive),0.0904,-0.0513,0.374,2.18,0.75,1.29,0.332,1.17,0.747,1.23,0.993,0.906,1.2,0.814,-0.00054,0.55,0.827,-0.858 (inactive)
COC(=O)[C@@]1(Cc2ccc(F)cc2)[C@H]2c3cc(C(=O)N(C)C)n(Cc4cc(C)n(C)n4)c3C[C@H]2CN1C(=O)c1ccccc1,1.03,0.467 (inactive),0.19,0.0552,0.806,3.08,0.738,1.31,-0.141,1.01,2.76,1.2,0.646,0.795,0.577,-0.237,-0.013,-0.574,0.537,0.272 (inactive)
CC(=O)NCCCC[C@@H]1NC(=O)[C@H]2C[C@@H](C(=O)NCCCCCNC(=O)CS)[C@@H](c3ccc(O)cc3)N2C1=O,-0.16,-0.249 (inactive),-0.136,-0.133,0.704,1.07,-0.269,0.338,-0.105,0.509,2.12,-0.15,0.167,-0.355,0.769,0.424,0.139,-0.272,-0.0796,-2.56 (inactive)
CCCCN1CC=CC23O[C@@H]4/C=C\CCCOC(=O)C4[C@H]2C(=O)N(CCCO)[C@@H]3C1=O (stereo not given in full),-0.314,0.949 (inactive),-0.229,-0.18,0.939,1.28,1.82,-0.158,-0.824,-1.4,2.36,-0.43,-0.226,-1.73,-0.98,-0.251,0.259,-0.0249,-0.151,0.633 (inactive)
O[C@@H](Cc1ccccc1)[C@@H](/C=C/C1CC1)NCc1cccc(Cl)c1,-0.0308,-0.515 (inactive),-0.272,-0.146,-0.397,-0.266,-0.273,-0.53,-1.11,-0.509,0.183,-0.431,0.314,-1.7,-1.4,-1.99,-0.164,-0.717,0.204,0.585 (inactive)
CCN(CC)c1ccc(N2CC=CC34O[C@@H]5C=CCOC(=O)[C@@H]5[C@H]3C(=O)N(CCCCCCO)[C@@H]4C2=O)cc1 (stereo not given in full),0.99,0.451 (inactive),-0.126,-0.174,0.909,0.922,0.751,0.0127,-1.5,-0.214,0.449,-0.202,-0.148,-1.57,-0.0283,-0.666,0.262,0.436,-0.0009,-3.88 (inactive)
CCCNC(=O)[C@@]1(Sc2ccc(C)cc2)CC(=O)N(Cc2ccccc2C(F)(F)F)[C@@H]1c1ccc(CO)cc1I,0.31,0.222 (inactive),0.0696,-0.123,0.624,1.82,0.116,1.29,0.315,0.435,-0.132,0.934,0.0382,0.956,1.36,0.76,-0.722,0.849,0.28,0.262 (inactive)
COC(=O)[C@@]1(Cc2ccccc2)[C@H]2c3cc(C(=O)N4CCCC4)n(Cc4c(CO)[nH]cc(C)c4=O)c3C[C@H]2CN1C(=O)c1ccccc1,0.677,-0.0461 (inactive),0.0076,0.154,0.701,2.64,1.32,0.109,-0.174,0.0417,1.18,0.93,0.777,0.827,0.518,-0.258,-0.0421,-0.816,1.05,2.49 (inactive)
C=CC[C@]1(C(N)=O)COC(c2ccc(OCCCO)cc2)=N1,0.102,0.0767 (inactive),0.0831,-0.104,0.903,0.148,-0.136,-0.133,0.0919,0.817,1.07,0.017,0.2,0.561,0.786,1.31,0.359,0.863,0.493,0.322 (inactive)
COc1cc2c(cc1O)C(c1cccs1)N(Cc1cccc(OC(F)(F)F)c1)CC2 (stereo not given),0.899,0.934 (inactive),-0.128,-0.148,0.78,2.6,0.336,1.15,0.375,0.127,2.17,0.733,0.758,0.173,0.457,0.252,-0.0263,-0.196,0.84,-0.619 (inactive)
C=CCNC(=O)[C@@H]1[C@H]2C(=O)O[C@H](c3ccccc3)[C@H](c3ccccc3)N2[C@H](c2ccc(OCCO)cc2)[C@@]12C(=O)N(C(=O)OCCOC)c1ccc(C#CCC(C(=O)OC)C(=O)OC)cc12,0.371,0.0558 (inactive),0.199,0.0278,0.637,1.37,1.05,1.31,0.665,1.09,1.67,1.16,1.31,0.603,1.24,1.48,-1.18,0.991,1.05,-0.262 (inactive)
COC(=O)[C@]1(CCC(=O)OC(C)(C)C)N=C(c2ccc(OCCCO)cc2)O[C@@H]1c1ccccc1,0.0503,1.55 (inactive),0.0834,0.153,0.687,1.83,0.569,-0.116,-0.483,0.259,2.76,0.527,-0.239,-0.233,0.263,0.16,0.804,-0.657,0.197,-2.77 (inactive)
COc1cc(CO)cc(I)c1O[C@H]1C=C(C(=O)NCCO)C[C@@H](NC[C@@H]2CCCO2)[C@@H]1O,0.0917,-0.791 (inactive),0.105,-0.14,-0.0877,-0.0856,0.696,1.16,0.0292,0.0446,0.296,0.63,0.106,0.346,0.323,0.599,0.452,0.831,0.483,0.758 (inactive)
COCCOC(=O)N1C(=O)[C@@]2(c3cc(C#CC4=CCCCC4)ccc31)[C@H](c1ccc(OCCO)cc1)N1[C@H](c3ccccc3)[C@H](c3ccccc3)OC(=O)[C@H]1[C@@H]2C(=O)N1CCc2cc(OC)c(OC)cc2C1,0.134,0.111 (inactive),0.206,-0.0677,0.342,1.01,0.868,1.31,0.839,0.922,0.936,1.19,0.647,0.874,0.989,1.32,-0.729,1.11,-0.0709,-2.35 (inactive)
Cc1ccc(S[C@]2(C(=O)NCC(C)C)CC(=O)N(Cc3cc(C(F)(F)F)cc(C(F)(F)F)c3)[C@@H]2c2ccc(CO)cc2)cc1,0.539,-0.0662 (inactive),-0.123,0.0362,0.78,0.586,1.56,-0.309,-0.256,-0.512,0.63,-0.8,-0.261,-0.529,-0.0643,-0.205,-0.587,-0.866,-0.262,0.111 (inactive)
